This note sets out measurements from PubChem BioAssay.

Calls of active or inactive are those of the source. Unless noted, the rule behind the calls is not given here.

The test system of test [1] is Wnt5a (protein binding on small-molecule microarray). In words: small molecules binding Wnt5a protein – biophysical, small-molecule microarray, 635/667 nm fluorescence, primary screen (AID 1142).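 Note: fluorescence read at 667 nm with signal to noise per printed feature.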 The following applies: 635 nm fluorescence, higher = more signal.
Test [2] can be described thus: ATP-based viability of Huh7 replicon cells – cell-based, CellTiter-Glo luminescence, basal, 48 h, cytotoxicity control for HCV replication inhibitor project, primary screen (AID 1143).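 Note: Huh7 hepatoma cells carrying a hepatitis C replication reporter with no stimulus; test concentration not given here.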 The following applies: higher = more signal, called active from +8 up or from −8 down. (In general: In antiviral work, replicon cells carry a viral genome segment that copies itself.)
The nature of test [3]: Pseudomonas biofilm growth suppression – PAO1 strain, BacTiter-Glo luminescence, LB-PBS, primary screen (AID 1144). The following applies: P. aeruginosa PAO1 biofilm, 12 h, higher = more signal.
Test [4] can be described thus: basal CRE-LacZ reporter activity in PC12 – cell-based, unstimulated, primary screen (AID 1145). Particulars: no forskolin, luminescence, 4.5 h, higher = more signal, called active from +8 up or from −8 down.
Test [5] is described as follows: forskolin-driven CRE-LacZ activity in PC12 – cell-based, CRE-LacZ reporter, forskolin-stimulated, primary screen (AID 1146).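 Note: PC12 cells with 6xCRE LacZ reporter stimulated by forskolin 10 µM; beta-galactosidase reporter signal reflecting CREB driven transcription.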 The following applies: luminescence, 4.5 h, higher = more signal, called active from +8 up or from −8 down.
The target of test [6] is Streptavidin (Streptomyces avidinii) (UniProt P22629). Nature of the test: compounds binding control protein streptavidin – biophysical, small-molecule microarray, 635/667 nm fluorescence, artefact control for SMM compound annotation, primary screen (AID 1147).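 Note: signal reflects streptavidin binding to arrayed compounds as a control protein.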 The following applies: higher = more signal.
Test [7] in a line: probe aInhba binding on compound microarray – biochemical, small-molecule microarray, 635/667 nm fluorescence, primary screen (AID 1148).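 Note: score merges 667nm spot fluorescence with signal-to-noise for antibody binding to printed compounds.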 Particulars: higher = more signal.
In test [8] the target is Torsin-1A (Homo sapiens) (UniProt O14656). In words: TOR1A wild-type binding on microarray – cell lysate, small-molecule microarray, lysate, 635/667 nm, primary screen (AID 1149). The following applies: COS7 hTOR1A-WT lysate, 635 nm fluorescence, higher = more signal.
The target is the same in test [9]. Nature of the test: torsin A mutant lysate binding on microarrays – cell lysate, small-molecule microarray, COS7 lysate, 635/667 nm fluorescence, primary screen (AID 1150).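 Note: score pools 667 nm emission and signal to noise measuring lysate protein binding.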 Particulars: COS7 hTOR1A mutant lysate, 635 nm fluorescence, higher = more signal.
In test [10] the test system is Sonic hedgehog protein (Shh). In words: Sonic hedgehog microarray binding compounds – biochemical, small-molecule microarray, 635/667 nm fluorescence, primary screen (AID 1151).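 Note: Shh protein binding to compounds spotted on small-molecule microarray slides; score combines spot fluorescence intensity with signal-to-noise across triplicate slides.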 Particulars: 635 nm fluorescence, higher = more signal.
The nature of test [11]: optical density shifts of acrAB sulA E. coli – strain DRC41, OD650, 48 h, E. coli filamentation inducer project, primary screen (AID 1152).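 Note: E. coli MC1000 strain DRC41 lacking acrAB efflux pump and sulA.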 The following applies: higher = more signal, called active from +8 up or from −8 down.
The nature of test [12]: probe aLefty1 binding on compound microarray – biochemical, small-molecule microarray, 635/667 nm fluorescence, primary screen (AID 1153).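 Note: score merges spot fluorescence with signal-to-noise ratio from the scanned slide images.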 Particulars: higher = more signal.
Test [13] can be described thus: plasmodial surface anion channel blockers, osmotic lysis – cell-based, P. falciparum Indochina, OD700, 1 h, primary screen (AID 1154). The following applies: P. falciparum Indochina infected RBC osmotic lysis, higher = more signal, called active from +8 up or from −8 down.
Test [14] can be described thus: plasmodial surface anion channel blockers, osmotic lysis – cell-based, P. falciparum Indochina, OD700, 2 h, primary screen (AID 1155).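 Note: lysis reports solute entry through the parasite surface anion channel PSAC.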 Particulars: P. falciparum Indochina infected erythrocytes, higher = more signal, called active from +8 up or from −8 down.
Test [15] in a line: changes in parasitized red cell lysis, either direction – P. falciparum Indochina, OD700, 3 h, PSAC antagonist project, primary screen (AID 1156). Particulars: P. falciparum-infected erythrocytes, osmotic lysis, higher = more signal, called active from +8 up or from −8 down.
The nature of test [16]: plasmodial surface anion channel blockers, osmotic lysis – cell-based, P. falciparum Indochina, OD700, 18 h, primary screen (AID 1157). The following applies: P. falciparum Indochina infected erythrocytes, osmotic lysis OD700, 18 h; higher = more signal, called active from +8 up or from −8 down.
A short description of test [17]: S6 kinase pathway phospho-S6 level changes – cell-based, A549, cytoblot, luminescence, serum-stimulated, primary screen (AID 1158).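 Note: serum-stimulated A549 lung adenocarcinoma cells; signal is phosphorylated S6 detected by cytoblot immunostaining with HRP secondary.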 Particulars: 5 h, higher = more signal.
Test [18] deals with NADPH oxidase 2 (Homo sapiens) (UniProt P04839). In words: compounds shifting NOX2 Amplex Red fluorescence – cell-based, HEK293-NOX2, PMA-stimulated, NOX inhibitor project, primary screen (AID 1159). Note: test concentration not given here. Particulars: 45 min, higher = more signal, called active from +8 up or from −8 down.
The target of test [19] is NADPH oxidase 4 (Homo sapiens) (UniProt Q9NPH5). Nature of the test: compounds shifting NOX4 Amplex Red fluorescence – cell-based, HEK293-NOX4, tetracycline-induced, NOX inhibitor project, primary screen (AID 1160). Particulars: HEK293-NOX4, Amplex Red H2O2 fluorescence, 45 min; higher = more signal, called active from +8 up or from −8 down.
Test [20] addresses NADPH oxidase 5 (Homo sapiens) (UniProt Q96PH1). In words: compounds shifting NOX5 Amplex Red fluorescence – cell-based, HEK293-NOX5, NOX inhibitor project, primary screen (AID 1161). The following applies: HEK293-NOX5, ionomycin, 45 min, higher = more signal.

Sequence of NADPH oxidase 5 (Homo sapiens) (Q96PH1 whole entry, looked up): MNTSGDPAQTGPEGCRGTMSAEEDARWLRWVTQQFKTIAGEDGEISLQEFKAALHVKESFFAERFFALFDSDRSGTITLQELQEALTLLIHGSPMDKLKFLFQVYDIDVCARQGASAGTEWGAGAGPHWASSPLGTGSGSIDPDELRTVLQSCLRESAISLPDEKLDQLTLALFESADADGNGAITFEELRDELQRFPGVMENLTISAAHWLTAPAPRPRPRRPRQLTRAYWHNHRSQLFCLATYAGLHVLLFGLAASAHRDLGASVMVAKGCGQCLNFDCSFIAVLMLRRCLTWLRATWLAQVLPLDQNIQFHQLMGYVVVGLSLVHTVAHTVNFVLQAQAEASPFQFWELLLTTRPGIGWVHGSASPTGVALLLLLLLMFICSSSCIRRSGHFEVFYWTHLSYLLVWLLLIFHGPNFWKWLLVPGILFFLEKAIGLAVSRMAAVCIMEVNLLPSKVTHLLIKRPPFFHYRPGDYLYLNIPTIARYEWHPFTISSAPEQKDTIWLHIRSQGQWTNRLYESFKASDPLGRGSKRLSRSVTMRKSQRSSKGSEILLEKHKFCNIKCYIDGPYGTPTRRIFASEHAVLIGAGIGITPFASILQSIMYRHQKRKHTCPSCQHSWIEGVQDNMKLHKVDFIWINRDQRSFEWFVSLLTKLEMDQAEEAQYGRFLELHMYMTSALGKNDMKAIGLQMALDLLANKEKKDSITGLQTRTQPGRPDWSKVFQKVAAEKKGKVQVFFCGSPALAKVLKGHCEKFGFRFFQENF
Sequence of Torsin-1A (Homo sapiens) (O14656 whole entry, looked up): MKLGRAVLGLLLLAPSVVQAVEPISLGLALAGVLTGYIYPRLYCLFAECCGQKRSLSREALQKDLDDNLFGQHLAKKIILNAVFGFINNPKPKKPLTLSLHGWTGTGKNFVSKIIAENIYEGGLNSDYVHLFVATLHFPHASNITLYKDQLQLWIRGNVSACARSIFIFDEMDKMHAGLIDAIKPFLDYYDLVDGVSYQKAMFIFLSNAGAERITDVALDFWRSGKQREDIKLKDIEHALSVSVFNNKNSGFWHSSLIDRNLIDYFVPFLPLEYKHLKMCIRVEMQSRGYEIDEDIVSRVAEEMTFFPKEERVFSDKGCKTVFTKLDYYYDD
Sequence of NADPH oxidase 2 (Homo sapiens) (P04839 whole entry, looked up): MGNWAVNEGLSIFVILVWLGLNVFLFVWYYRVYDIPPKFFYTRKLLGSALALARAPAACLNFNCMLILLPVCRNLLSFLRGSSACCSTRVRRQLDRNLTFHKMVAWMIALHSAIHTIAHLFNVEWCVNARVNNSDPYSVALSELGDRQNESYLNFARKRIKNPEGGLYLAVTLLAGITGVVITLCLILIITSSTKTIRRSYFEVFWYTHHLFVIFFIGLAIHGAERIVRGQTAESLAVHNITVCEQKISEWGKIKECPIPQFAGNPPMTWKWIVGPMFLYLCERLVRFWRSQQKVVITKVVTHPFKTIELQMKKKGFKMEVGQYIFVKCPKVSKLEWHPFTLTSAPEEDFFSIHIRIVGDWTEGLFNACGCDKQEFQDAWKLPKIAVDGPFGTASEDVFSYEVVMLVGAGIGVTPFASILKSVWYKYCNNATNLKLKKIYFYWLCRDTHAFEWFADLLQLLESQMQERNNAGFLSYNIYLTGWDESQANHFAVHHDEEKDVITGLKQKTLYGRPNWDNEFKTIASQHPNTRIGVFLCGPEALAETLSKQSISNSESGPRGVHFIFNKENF
Sequence of NADPH oxidase 4 (Homo sapiens) (Q9NPH5 whole entry, looked up): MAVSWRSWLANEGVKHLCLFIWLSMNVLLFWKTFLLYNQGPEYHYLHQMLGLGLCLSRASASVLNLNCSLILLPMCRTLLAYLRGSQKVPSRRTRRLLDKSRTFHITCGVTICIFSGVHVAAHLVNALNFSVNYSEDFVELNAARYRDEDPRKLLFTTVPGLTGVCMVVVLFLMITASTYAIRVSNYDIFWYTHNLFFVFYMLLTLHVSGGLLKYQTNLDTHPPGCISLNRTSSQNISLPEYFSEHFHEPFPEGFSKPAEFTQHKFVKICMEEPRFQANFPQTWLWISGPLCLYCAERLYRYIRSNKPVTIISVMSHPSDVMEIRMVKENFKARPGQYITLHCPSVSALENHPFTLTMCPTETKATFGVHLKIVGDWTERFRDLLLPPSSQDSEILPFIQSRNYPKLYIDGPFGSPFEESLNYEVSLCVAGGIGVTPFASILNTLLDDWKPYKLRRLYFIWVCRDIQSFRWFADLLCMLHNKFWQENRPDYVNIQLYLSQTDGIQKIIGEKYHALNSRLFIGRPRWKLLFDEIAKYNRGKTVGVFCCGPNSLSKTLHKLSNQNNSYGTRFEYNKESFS
Sequence of Streptavidin (Streptomyces avidinii) (P22629 whole entry, looked up): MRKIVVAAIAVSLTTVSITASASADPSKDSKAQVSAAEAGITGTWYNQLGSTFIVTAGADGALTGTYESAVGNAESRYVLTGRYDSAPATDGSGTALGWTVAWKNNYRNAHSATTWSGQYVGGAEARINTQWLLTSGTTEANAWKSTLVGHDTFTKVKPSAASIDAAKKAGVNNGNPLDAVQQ

Take `O=C(c1ccccc1)N1Cc2ccccc2C[C@@]2(COC(c3ccc(OCCCO)cc3)=N2)C1=O`: the composite z-score in [1] was 0.406; in test [6] it was 0.298; in [7], 0.167; with Torsin-1A (Homo sapiens) [8] it was 0.655; in the test with Torsin-1A (Homo sapiens) [9], 0.787; in test [10], 1.33. The composite z-score in test [12] was found to be 0.39. For the same compound, the z-score was -1.71 (inactive) in [2]; -0.0668 (inactive) in [3]; 2.72 (inactive) in test [4]; -0.152 (inactive) in test [5]; -0.298 (inactive) in [11]; 15.2 (active) in test [13]. Besides, the z-score in [14] is 1.26 (inactive); in test [15] it was 4.66 (inactive); in [16], 0.498 (inactive); in [17], -0.107; in test [18], 0.137 (inactive); in test [19], -0.302 (inactive). The z-score in test [20] is -0.983.

Take `C=CCOC(=O)[C@@H]1[C@H]2C(=O)O[C@H](c3ccccc3)[C@H](c3ccccc3)N2[C@H](c2ccc(OCCOC(=O)[C@@H]3C[C@@H]4C(=O)NCC(=O)N4[C@@H]3c3ccc(O)cc3)cc2)[C@@]12C(=O)Nc1ccc(I)cc12`: the composite z-score is 0.828 in test [1]; -0.259 in [6]; 0.029 in test [7]; 0.877 with Torsin-1A (Homo sapiens) [8]; 0.706 with Torsin-1A (Homo sapiens) [9]; 1.53 in [10]. The composite z-score in test [12] was -0.404. Besides, the z-score in [2] was 0.489 (inactive); in test [3] it was -0.725 (inactive); in test [4] it was -0.13 (inactive); in test [5], -0.974 (inactive); in test [11] it was 0.0692 (inactive); in [13] it was 0.894 (inactive). Further, the z-score in test [14] is 0.553 (inactive); in [15], 1.58 (inactive); in test [16], 0.398 (inactive); in test [17] it was 0.0971; in test [18], 1.46 (inactive); in [19], 0.978 (inactive). The z-score in [20] came out at 1.35.

`O[C@@H](Cc1ccccc1)[C@H]1C2C=CCCC=C2CN1Cc1cccc(Cl)c1` (stereo not given in full): the composite z-score in test [1] is 0.35; in [6] it was 0.513; in test [7] it was 0.0173; with Torsin-1A (Homo sapiens) [8] it was 0.739; with Torsin-1A (Homo sapiens) [9], -0.453; in [10], 1.2. This compound registered a composite z-score in test [12] of 0.0701. For the same compound, the z-score is -1.1 (inactive) in [2]; -0.829 (inactive) in test [3]; 3.56 (inactive) in [4]; 2.78 (inactive) in test [5]; 1.31 (inactive) in test [11]; 2.58 (inactive) in test [13]. For the same compound, the z-score in test [14] is 0.499 (inactive); in [15], 1.33 (inactive); in test [16], 0.108 (inactive); in test [17] it was 0.399; in test [18], -0.318 (inactive); in [19], -1.27 (inactive). Besides, the z-score in [20] was -0.609.

With `C=CCOC(=O)[C@H]1[C@@H]2C(=O)O[C@@H](c3ccccc3)[C@@H](c3ccccc3)N2[C@@H](c2ccc(OCCOC(=O)[C@@H]3C[C@@H]4C(=O)N[C@@H](CCCCNC(C)=O)C(=O)N4[C@@H]3c3ccc(O)cc3)cc2)[C@]12C(=O)Nc1ccccc12`, the composite z-score is 0.39 in test [1]; -0.0038 in test [6]; 0.095 in test [7]; 0.665 with Torsin-1A (Homo sapiens) [8]; 0.505 with Torsin-1A (Homo sapiens) [9]; 2.05 in [10]. The composite z-score in test [12] is 0.379. Also, the z-score in test [2] was -0.0424 (inactive); in test [3], -0.122 (inactive); in [4] it was -0.126 (inactive); in [5], -0.464 (inactive); in [11], -0.226 (inactive); in test [13] it was 3.21 (inactive). The z-score in test [14] is 1.61 (inactive); in test [15] it was 4.15 (inactive); in test [16], 0.841 (inactive); in [17] it was -0.0842; in test [18], 1.56 (inactive); in [19], 0.962 (inactive). Also, the z-score in test [20] was 0.576.

As to `O=C1c2ccccc2[C@](Cc2ccccc2I)(C(=O)NCCN2CCOCC2)[C@H](c2ccc(CO)cc2)N1Cc1ccccc1Cl`, the composite z-score was 0.66 in test [1]; 0.851 in test [6]; 0.62 in [7]; 0.442 in the test with Torsin-1A (Homo sapiens) [8]; 0.244 with Torsin-1A (Homo sapiens) [9]; 1.43 in test [10]. In [12], this compound showed a composite z-score of 0.559. The z-score was -2.57 (inactive) in test [2]; 0.825 (inactive) in [3]; -0.0512 (inactive) in [4]; -1.01 (inactive) in [5]; 0.065 (inactive) in test [11]; 11.7 (active) in test [13]. Moreover, the z-score is 1.47 (inactive) in test [14]; 1.01 (inactive) in test [15]; 0.818 (inactive) in [16]; -0.0261 in test [17]; -0.136 (inactive) in test [18]; 0.707 (inactive) in [19]. For the same compound, the z-score in [20] is 0.608.

With `COCCOC(=O)N1C(=O)[C@@]2(c3cc(C#CCNC(N)=O)ccc31)[C@H](C(=O)Nc1nc3ccccc3s1)[C@H]1C(=O)O[C@H](c3ccccc3)[C@H](c3ccccc3)N1[C@@H]2c1ccc(OCCO)cc1`, the composite z-score in test [1] was 0.341; in test [6], 0.664; in test [7], 0.261; with Torsin-1A (Homo sapiens) [8], -0.0017; with Torsin-1A (Homo sapiens) [9] it was 0.452; in [10], 0.969. Moreover, the composite z-score in [12] came to 0.729. For the same compound, the z-score is 0.759 (inactive) in test [2]; -0.609 (inactive) in [3]; -0.874 (inactive) in [4]; -0.274 (inactive) in test [5]; -0.537 (inactive) in test [11]; 2.48 (inactive) in test [13]. Also, the z-score in test [14] is 1.23 (inactive); in test [15] it was 0.0531 (inactive); in test [16], 0.559 (inactive); in test [17] it was -0.0692; in [18], 1.42 (inactive); in [19], 1.19 (inactive). Besides, the z-score in [20] amounted to 1.4.

For the compound `COCCCNC(=O)[C@@H]1c2ccccc2C(=O)N(Cc2ccccc2Cl)[C@H]1c1ccc(CO)cc1`, the composite z-score in test [1] is -0.0355; in [6] it was 0.128; in test [7], 0.326; with Torsin-1A (Homo sapiens) [8], 0.494; with Torsin-1A (Homo sapiens) [9], 0.857; in test [10], 0.861. In addition, in [12], the composite z-score is -0.121. Also, the z-score in test [2] was -0.0743 (inactive); in test [3], 0.66 (inactive); in [4] it was -0.179 (inactive); in test [5], -0.268 (inactive); in [11], 2.51 (inactive); in test [13], 1.62 (inactive). Besides, the z-score is 0.293 (inactive) in [14]; 0.621 (inactive) in test [15]; 0.11 (inactive) in [16]; -0.0671 in test [17]; -0.285 (inactive) in [18]; 0.986 (inactive) in test [19]. Further, the z-score in [20] was found to be 0.306.

Regarding `C=CCN1C(=O)[C@]2(O[C@H](CCn3cc([C@H](O)c4ccccc4)nn3)[C@@H]([Si](C)(C)c3ccc(OC)cc3)[C@@H]2C)c2cc(N3CCC3=O)ccc21`, the composite z-score is 0.979 in [1]; -0.0806 in test [6]; 0.481 in test [7]; 0.279 with Torsin-1A (Homo sapiens) [8]; 0.398 in the test with Torsin-1A (Homo sapiens) [9]; 2.08 in test [10]. Besides, in [12], the composite z-score was 0.188. In addition, the z-score was -4.37 (inactive) in [2]; -0.549 (inactive) in test [3]; 2.37 (inactive) in [4]; -0.229 (inactive) in test [5]; 0.894 (inactive) in test [11]; 3.76 (inactive) in [13]. Besides, the z-score in [14] is 1.05 (inactive); in test [15] it was 2.62 (inactive); in test [16] it was 0.721 (inactive); in test [17] it was 2.02; in test [18], 0.632 (inactive); in test [19] it was -0.709 (inactive). Further, in [20], the z-score was -1.74.
